In PubChem BioAssay (NCI):
The panel holds about 83,000 compounds, 20% with a hit somewhere; the sample as a whole holds those more often.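 Percent growth is the endpoint: 0 to 100 indicates growth inhibition (40 means 60% inhibition), 0 means no net growth, and negative values indicate cell death.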 The source made the active and inactive calls.

Tested on: NCI-H226 lung
Test: NCI-60 one-dose screen, 48 h (100 = growth as untreated, 0 = no growth, -100 = all killed)
Details: 10 µM unless noted
Method: Growth inhibition of the NCI-H226 human Non-Small Cell Lung tumor cell line is measured as a screen for anti-cancer activity. Cells are grown in 96 well plates and exposed to the test compound for 48 hours. Compounds are tested at a single concentration, which is 10^-5 M for most compounds. The reported endpoint is percent growth (GI% or GIPRCNT), where numbers from 0 - 100% represent growth inhibition, and numbers from -100% - 0 represent cell death. For example, a value of 40 represents 60% growth inhibition. A value of 0 means no net growth occurred over the course of the experiment. A value of -40 indicates 40% of cells at the beginning of the experiment died by the end of the experiment. A value of -100 means all cells are dead at the end of the experiment.
NCI-60 Human Tumor Cell Lines Screen was performed using the standard one-dose NCI protocol, which is described in more detail at https://dtp.cancer.gov/discovery_development/nci-60/default.htm.
Compounds with GIPRCNT values below 10 were considered active. Activity score was based on GIPRCNT using the following formula: […]
Score is 0 for GIPRCNT values of 100 or above, 50 for GIPRCNT values of 0, and 100 for GIPRCNT values of -100.

Structure (SMILES)	growth
O=C(NO)c1ccc(Cn2c(=O)n(-c3ccccc3)c(=O)c3ccccc32)cc1	41.3% (inactive)
COC(=O)[C@]12CC[C@@H](C)[C@H](C)[C@@H]1C1=CC(=O)[C@@H]3[C@@]4(C)C[C@@H](O)[C@H](O)[C@@]5(C)COC(=C45)C[C@@]3(C)[C@]1(C)CC2	81.6% (inactive)
C=C(C)[C@@H]1CC[C@]2(C)CC[C@]3(C)[C@H](CC[C@@H]4[C@@]5(C)CCCNC(C)(C)[C@@H]5CC[C@]43C)[C@@H]12	96.5% (inactive)
CCCCC[C@H]1C/C=C2/C(=O)C(Cl)=C[C@@H]2C/C=C\CCCC(=O)O1	-32.7% (active)
CCOc1ccc(NC(=O)c2ccoc2COc2ccccc2)cc1	111% (inactive)
Oc1cccc2ccc(N/N=C/c3cc(CN4CCCCC4)c(O)c4ncccc34)nc12	-30% (active)
COc1cccc2c1C(=O)c1c(O)c3c(c(O)c1C2=O)C[C@@](O)(C(=O)CO)C[C@@H]3OC1C[C@H](N)[C@H](O)[C@H](C)O1 (stereo not given in full)	-40.5% (active)
O=C1C(=O)c2ccccc2C(O)=C1CCCc1ccc(C2CCCCC2)cc1	47.1% (inactive)
CCCCCCCCNc1cccc2c1C(=O)c1ccccc1C2=O	96.5% (inactive)
COc1cc(-c2cc(-c3nc4cc(Cl)c(Cl)cc4[nH]3)[nH]n2)cc(OC)c1OC	38% (inactive)
Cc1ccnc2c(OCc3ccccc3)cccc12	81.9% (inactive)
C[C@H]1[C@@H]2[C@H]3CC[C@@H]4[C@@]5(C)Cc6c([nH]c7ccccc67)C(C)(C)[C@@H]5CC[C@@]4(C)[C@]3(C)CC[C@]23CO[C@]1(C)[C@@H](C(=O)/C=C/c1ccccn1)C3	101% (inactive)
O=C(CI)Nc1ccc(O)c2ccccc12	-13.1% (active)
Nc1c(Cl)cc(N=Nc2ccccc2)cc1Cl	55.2% (inactive)
O=C1C=Cc2ncccc2C1=O	81.8% (inactive)
CC(C)(C)c1ccc(OP(=S)(N/N=C/c2ccccc2O)Oc2ccc(C(C)(C)C)cc2)cc1	58.6% (inactive)
CN1CCN(CCOc2ccc(-c3cnc4c(-c5cccc(F)c5)cnn4c3)cc2)CC1	109% (inactive)
N#CC1=C(N)Oc2c(c(N)nn2-c2ccccc2)C1c1ccc(Cl)cc1Cl (stereo not given)	102% (inactive)
C=CC(=O)N[C@H](Cc1ccc(-c2cc(Cl)cc(Cl)c2)cc1)[C@H](O)[C@@H](O)C(=O)O	71.3% (inactive)
c1ccc2c(-c3nc(-c4c[nH]c5ncccc45)cs3)c[nH]c2c1	97.9% (inactive)

Structure (SMILES)	growth
COc1ccc(C2(Cl)c3ccccc3N(c3ccccc3)c3ccccc32)cc1	-27.8% (active)
Cc1nn(-c2ccc(Br)cc2)c2nc3[nH]c(=O)[nH]c(=O)c3nc12	103% (inactive)
CCN(CC)CCCCCNc1cc(OC(=O)c2ccccc2)cc2cccnc12	118% (inactive)
COc1ccc(C2C(C#N)=C(N)Oc3c2sc2c(F)cccc32)cc1 (stereo not given)	76% (inactive)
C=C(C)[C@@H]1CC[C@]2(C(=O)N3CCN(CC)CC3)CC[C@]3(C)[C@H](CC[C@@H]4[C@@](C)(CCC(=O)N5CCN(CC)CC5)[C@H](C(=C)C)CC[C@]43C)[C@@H]12	79.6% (inactive)
NCCn1cc(-c2nc(-c3c[nH]c4ncccc34)cs2)c2cc(F)ccc21	74.5% (inactive)
CC(C)(C)CC(C)(C)c1ccc(OCCOCC[N+](C)(C)CC(=O)[O-])cc1	105% (inactive)
Cc1ccc(-c2ccc(Nc3ccccc3)nn2)cc1S(N)(=O)=O	99.2% (inactive)
COC(=O)[C@]12CC[C@@H](C)[C@H](C)[C@@H]1C1=CC[C@@H]3[C@@]4(C)C[C@@H](O)OC[C@](C)(C=O)C4C(=O)C[C@@]3(C)[C@]1(C)CC2 (stereo not given in full)	-21.5% (active)
O=C(NCN1C(=O)c2cccc3cccc(c23)C1=O)N1CCC(Cc2ccccc2)CC1	96.7% (inactive)
CC/C(=N/NC(N)=O)c1ccccc1	97.8% (inactive)
C=C(C)[C@@H]1CC[C@]2(C(=O)O)CC[C@]3(C)[C@H](CC[C@@H]4[C@@]5(C)C/C(=C/c6cccc(I)c6)C(=O)C(C)(C)[C@@H]5CC[C@]43C)[C@@H]12	31.5% (inactive)
COc1cc(/C=C/c2cc(/C=C/c3ccc(O)c(OC)c3)n(-c3ccc(Cl)cc3)c(=O)n2)ccc1O	91.3% (inactive)
C=C(C)[C@@H]1CC[C@]2(C=NCCCNCCCCNCCCN)CC[C@]3(C)[C@H](CC[C@@H]4[C@@]5(C)CCCNC(C)(C)[C@@H]5CC[C@]43C)[C@@H]12	80.1% (inactive)
COc1cc(/C=C/c2cc(/C=C/c3ccc(O)c(OC)c3)n(-c3ccccc3)c(=O)n2)ccc1O	80.2% (inactive)
COc1ccc(C(=O)/C=C/c2cc(-c3cc(OC)c(OC)c(OC)c3)n[nH]2)cc1OC	20.8% (inactive)
Nc1nc(Br)nc2c1ncn2C1CC(O)C(CO)O1 (stereo not given)	89.6% (inactive)
CSc1ccc(N(C)c2nc(C)nc3c2CCC3)cc1	55.5% (inactive)
CC(C)=CCC[C@](C)(O)[C@H]1CC[C@]2(C)[C@@H]1CC[C@@H]1[C@@]3(C)C/C(=C/c4cccc([N+](=O)[O-])c4)C(=O)C(C)(C)[C@@H]3CC[C@]12C	84.5% (inactive)
c1csc(-c2nc(-c3cc4ccccc4c(N4CCOCC4)n3)cs2)c1	107% (inactive)
